# About 79,000 compounds went through this panel and 15% of them were active in at least one assay; those are over-represented in the sample as a whole. Unmarked numbers belong to inactive results. Calls of active or inactive are those of the source. Rule as the data show it: active = growth inhibition above about 70%; inactive = the rest. Where a SMILES comes first, the peptide text is derived from it. [ ]: non-standard residue; d: D form. The star is where a group is joined. Cbz = O=C(OCc1ccccc1)*; Aib = CC(C)(N)C(=O)O
# Experiments:
# [1] = NCI Yeast Anticancer Drug Screen. Data for the rad50 strain (AID 155);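 also: 0% = growth of vehicle-only cultures of the same strain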; settings: S. cerevisiae rad50 strain growth inhibition; at 50.0 µM; hits give high values
# Method in brief: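 Relative growth inhibition (compound vs vehicle) was measured in yeast with a defined repair-gene alteration.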
# [2] = NCI Yeast Anticancer Drug Screen. Data for the mec2-1 strain (AID 157); settings: S. cerevisiae mec2-1 strain, at 50.0 µM, hits give high values
# Method in brief: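 Compounds were applied to mec2-1 yeast cells. Their growth was then compared with that of vehicle-treated cultures to give growth inhibition.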
# [3] = NCI Yeast Anticancer Drug Screen. Data for the sgs1 mgt1 strain (AID 161);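 also: 0% = growth of cultures given vehicle only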; settings: S. cerevisiae sgs1 mgt1 strain, at 50.0 µM, hits give high values
# Method in brief: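 Yeast cells carrying a defined DNA-repair defect were exposed to test compounds. Growth inhibition was measured relative to vehicle-treated controls.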
# [4] = NCI Yeast Anticancer Drug Screen. Data for the cln2 rad14 strain (AID 165);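 also: 0% = growth equal to vehicle treated cultures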; settings: S. cerevisiae cln2 rad14 strain, at 50.0 µM, hits give high values
# Method in brief: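 Strain: cln2 rad14 yeast, altered in cell cycle control and DNA damage repair. Read-out: growth inhibition vs vehicle.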
# [5] = NCI Yeast Anticancer Drug Screen. Data for the bub3 strain (AID 167); settings: S. cerevisiae bub3 mutant strain, at 50.0 µM, hits give high values
# Method in brief: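 Screening used yeast with an engineered genetic alteration affecting cell cycle control. Compound-exposed cultures were compared with vehicle cultures, and reduced growth was taken as inhibition.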
# [6] = NCI Yeast Anticancer Drug Screen. Data for the mlh1 rad18 strain (AID 175); settings: S. cerevisiae mlh1 rad18 strain growth inhibition; at 50.0 µM; hits give high values
# Method in brief: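 A repair-deficient yeast strain is exposed to test compound, and growth is scored relative to vehicle-treated controls.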
SMILES,growth inhibition [1],growth inhibition [2],growth inhibition [3],growth inhibition [4],growth inhibition [5],growth inhibition [6]
O=c1cccc(O)[nH]1,-14.8%,-17.6%,-15.1%,-0.15%,-15.7%,-8.85%
Cc1c2c(C#N)nccc2c(C)c2c1c1ccccc1n2Cc1ccccc1,33.5%,14.1%,-8.3%,20.9%,-28.7%,-45.6%
CCCCCCCCCCCCCCCCCCCOc1ccc(OCCCCCCCCCCCC)cc1,35%,-7.15%,25.9%,-40.1%,-1.35%,-15.9%
O/N=C/c1ccccn1,-0.95%,-31.9%,-5.6%,6.85%,-9.5%,0%
CC(C)(NC(=O)C(C)(C)NC(=O)OCc1ccccc1)C(=O)O (Cbz-[Aib]-[Aib]-OH),6.05%,-3.6%,3.9%,14.1%,0.25%,-64.5%
CCOC(=O)c1cc(C=O)oc1C,6.8%,-4.2%,-8.1%,-42.6%,2%,-0.75%
CC(=O)N(C)C1=C(Sc2ccc([N+](=O)[O-])cc2)C(=O)c2ccccc2C1=O,97% (active),99.5% (active),97.5% (active),99% (active),99.1% (active),98.9% (active)
O=C1NC(=O)C(c2ccc(Cl)cc2)(c2cccc(Cl)c2)N1 (stereo not given),11.1%,-16.5%,18.3%,-11.8%,5.9%,-5.9%
CCC(=O)OC1(c2ccccc2)C(CN(C)C)CCCC1CN(C)C (stereo not given),-11.2%,-17.6%,-22.2%,-47.9%,2.85%,-14.9%
CN(c1ccccc1)c1nc(=[N+](C)C)ss1,35.4%,26.5%,17%,24.1%,4.3%,31.8%
CCCCCCCC/C=C/CCCCCCCC(=O)N(C)CC(=O)O,-18.6%,-17%,10.8%,-29.1%,22.5%,-8.05%
O=c1cc2n(c(=O)n1Cc1ccccc1)CCC2,10.9%,4.25%,1.55%,1.5%,-3.9%,-6%
NC(N)=NC(N)=Nc1cnccn1,13.7%,6.8%,2.5%,15.8%,-10.5%,15.2%
CCCC(=O)Oc1ccc(C(C)(C)C)cc1,38.7%,6.75%,15.2%,10.8%,20.4%,5.5%
CCC(CO)(C(=O)O)c1ccccc1 (stereo not given),1.85%,22.2%,4.95%,46.9%,4.6%,2.3%
Cc1c(C)c(C)c(Br)c(C)c1C,-6.7%,-5.05%,-14%,-17.6%,1.15%,0.65%
O=CSC(=Nc1ccc(Cl)cc1)NC(=O)COc1ccc(Cl)cc1,5.05%,-21.4%,58.9%,-22.4%,33.3%,12.3%
COC(=O)/C=C1/CC[C@H]2[C@@H]3CCC4=CC(=O)CC[C@]4(C)[C@H]3C(=O)C[C@]12C,42.5%,6.35%,14.3%,-28%,14.2%,33.2%
O=C(Oc1ccccc1OC(=O)c1ccc(Cl)cc1)c1ccc(Cl)cc1,3.15%,6.4%,12.7%,6.7%,-2.65%,8.6%
O=C(Nc1ccccc1)Nc1ccc2ccccc2c1,-7.75%,-0.2%,2.1%,-22.2%,12.9%,-10.9%

SMILES,growth inhibition [1],growth inhibition [2],growth inhibition [3],growth inhibition [4],growth inhibition [5],growth inhibition [6]
O=[N+]([O-])c1ccccc1N=C=S,9.5%,-10.3%,-4.05%,-36%,-9.85%,-17.7%
CCOC(=O)C1C(C)=CC(=O)CC1CC (stereo not given),24.3%,-10.7%,14.8%,-1.05%,-3.85%,22.5%
CC1C2CC(C3(C)OCCO3)CCC2(C)CCC12OCCO2 (stereo not given),1.65%,16.9%,3.15%,11.5%,2.9%,5.4%
CCCCCCCCS(N)(=O)=O,0.8%,-15.2%,-4.1%,-11.4%,-2.55%,-8.95%
Cc1cc(=O)n(NC(N)=O)c(C)c1C(=O)O,-0.8%,0.45%,-13.8%,-29.5%,-1.3%,-5.45%
C(#CC(Sc1ccccc1)=C(Sc1ccccc1)Sc1ccccc1)Sc1ccccc1,3.1%,2.15%,-21.9%,-32.3%,5.6%,-6.25%
CC1(O)CCCCCCC1,0.85%,-3.6%,26.6%,0.7%,7.9%,7.8%
CC(=O)NC1C(OCc2ccccc2)OC(CO)C(O)C1OCc1ccccc1 (stereo not given),27.3%,-18.2%,15.6%,-24.1%,-2.9%,-11.8%
CN(C)c1ccc(C2c3c(oc4ccccc4c3=O)Oc3oc4ccccc4c(=O)c32)cc1,3.8%,-0.15%,-9.85%,5.4%,0.35%,-17.5%
CC1(C)[C@@H]2C[C@H]1[C@@H](Cc1cccc(C[C@H]3c4cc(-c5ccccn5)ncc4[C@H]4C[C@@H]3C4(C)C)c1)c1cc(-c3ccccn3)ncc12,45.4%,28.2%,45.4%,16.8%,45.9%,45.4%
CC(C)(CC(O)C#N)/[N+]([O-])=[N+](\[O-])C(C)(C)CC(O)C#N (stereo not given),3.75%,5.15%,34.1%,-4.15%,13.2%,-27.8%
O=C(CC(=O)N(C(=O)c1ccccc1)c1ccc(Cl)cc1)N/N=C\c1ccccc1O,1.35%,-5.4%,5.45%,-1.85%,19.9%,-15.4%
O=C(NNC(=O)c1ccc([N+](=O)[O-])cc1)c1ccccc1,-5.85%,13.1%,15.9%,-30.1%,-13.4%,-16.1%
[CH2+][B-]1(C)n2cc(Br)c[n+]2[B-](C)(C)[n+]2cc(Br)cn21,16.2%,16.8%,8.05%,9.8%,7.1%,22.6%
CN1CCCC1c1cccnc1.O=C(O)c1ccccc1O.O=C([O-])c1ccccc1[OH2+].O=C([O-])c1ccccc1[OH2+].O=C([O-])c1ccccc1[OH2+].[Mn+2] (stereo not given),1.55%,-14.2%,-10.3%,-29.6%,-45.8%,7.3%
CCCSCCC(N)C(=O)O (stereo not given),-33.2%,-15.9%,0.55%,-5.7%,-2.9%,-4.95%
Clc1ccc2sc(-n3ccc4ccccc43)nc2c1,-35.9%,-12.3%,-24.7%,7.65%,-15.4%,-30.7%
CNc1nc(Cl)cc2nc(Cl)cn12,-2.15%,15.8%,-18.6%,-12.1%,8.3%,4.55%
COC1/C=C/OC2(C)Oc3c(C)c(O)c4c(O)c(c(/C=N/OC/C=C(\C)CCC=C(C)C)c(O)c4c3C2=O)NC(=O)C(C)=C/C=C/C(C)C(O)C(C)C(O)C(C)C(OC(C)=O)C1C (stereo not given),-0.15%,-0.5%,-2.65%,-10.9%,-8.95%,30.4%
N/C(=N\c1nc(N)cc(N)n1)Nc1ccc(S(N)(=O)=O)cc1,-15.2%,4.25%,-6.25%,-32.2%,-5.6%,-4.15%

# Reference: PubChem BioAssay (NCI)
